Bioassay records from PubChem BioAssay.
VP16 counter: inhibits Gal4-VP16 luciferase reporter, ROR gamma counter-screen | AID 2546 | Drosophila S2 Gal4-VP16 UAS-luciferase, luminescence, 20 h | Potency, µM (titrated, usually from 53.6 µM), inactives show at the highest dose activity, negative = inhibition, hits mostly inhibitors | 310,000 compounds, 3.5% hits;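 further: Gal4-VP16 expression switched on by copper sulfate through the metallothionein promoter; potency means the concentration at half of the fitted maximal effect; on the % scale 0 is the no-effect control and ±100 the full control effect; nearly all actives have a fitted effect of over 50% in size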
SW480 rereplic: inducers of DNA re-replication in SW480 colon cancer cells | SW480 DNA re-replication, Hoechst DNA content imaging, 48 h | Potency, µM (highest dose often 46.1 µM), inactives show at the highest dose re-replication activation, hits mostly activators | 340,000 compounds, 1.8% hits | AID 624297; further: potency means the concentration at half of the fitted maximal effect; % of control where 0% means no effect; nearly all actives have a fitted effect of over 55% in size
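First, 250 cells per well were seeded. Next, compound or vehicle (23 nL) was pinned in, plates sat 48 hr at 37 C. Finally Hoechst was added for 40 min before fluorescence scanning.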
MCF10A rereplic: inducers of DNA re-replication in MCF 10A breast cells; Potency, µM (doses to about 46.1 µM), for the others: top-dose activity, positive = re-replication, most hits filed as activators; 350,000 compounds, 2.9% hits; MCF 10A DNA re-replication, Hoechst nuclear intensity, 48 h; AID 624296; further: potency means the concentration at half of the fitted maximal effect; % of control where 0% means no effect; nearly all actives have a fitted effect of over 50% in size
RORg inh: blocks mouse ROR gamma transcriptional activity. P51450. Drosophila S2 Gal4-RORgamma UAS-luciferase reporter, 20 h. Potency, µM (top dose mostly 53.6 µM), inactives show at the highest dose activity change, negative = inhibition, actives largely listed as inhibitors. 310,000 compounds, 5.4% hits. AID 2551; further: potency means the concentration at half of the fitted maximal effect; on the % scale 0 is the no-effect control and ±100 the full control effect; nearly all actives have a fitted effect of over 60% in size
Target sequence (P51450 whole entry, looked up, the tested form may be a part): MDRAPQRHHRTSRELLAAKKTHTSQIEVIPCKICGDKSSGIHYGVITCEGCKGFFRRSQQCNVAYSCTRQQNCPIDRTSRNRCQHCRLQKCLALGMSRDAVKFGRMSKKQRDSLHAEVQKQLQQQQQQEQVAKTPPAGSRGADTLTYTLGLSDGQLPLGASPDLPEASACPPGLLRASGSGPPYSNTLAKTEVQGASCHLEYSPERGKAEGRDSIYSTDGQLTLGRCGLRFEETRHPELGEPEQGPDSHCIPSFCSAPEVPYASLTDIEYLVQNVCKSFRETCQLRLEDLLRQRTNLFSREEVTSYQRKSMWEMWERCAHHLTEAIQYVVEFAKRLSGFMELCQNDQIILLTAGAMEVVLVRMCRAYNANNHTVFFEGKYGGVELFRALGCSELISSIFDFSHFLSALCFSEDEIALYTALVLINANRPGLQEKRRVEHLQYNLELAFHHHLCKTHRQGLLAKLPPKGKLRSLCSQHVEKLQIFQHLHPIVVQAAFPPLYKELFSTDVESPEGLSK
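Schneider cells (Drosophila), stable Gal4 DBD–ROR gamma + UAS-luc; 1 hr cmpd preincubation; Cu2+ induction 700 uM final; 20 hr ambient; luminescence.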
IL-1B inflam inh: inflammasome signaling inhibition, IL-1 beta readout; THP-1 LPS/ATP IL-1B secretion, AlphaLISA, 16 h; hits give low values; activity change, % at 57.5 µM; 360,000 compounds, 4.7% hits; in the data active means activity change below about -50%; inconclusive means mostly about -30% to -49%; further: on the % scale 0 is the no-effect control and ±100 the full control effect
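THP-1 cells pretreated 1 hr with compounds (up to 57.5 uM final), then stimulated with LPS (250 ng/mL final) plus ATP (1.25 mM final); secreted IL-1B measured by AlphaLISA after 16 hr, decreased signal indicating inhibition.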
* hit, by the source's call; i = inactive; u = inconclusive; x = not tested or not shown; [ ] = another dose, or the depositor's remark. An excerpt weighted towards active compounds, which were near 11% of everything screened. Unless noted, the call rests on the fitted dose curve; in most records, active means well fitted curve in the direction sought with a large enough effect; inconclusive means small, poorly fitted or top-dose-only effect, or another doubt; inactive means no such curve, though single readings can be large; an effect the other way counts as inactive or inconclusive.

SMILES | VP16 counter | SW480 rereplic | MCF10A rereplic | RORg inh | IL-1B inflam inh
CCOC(=O)C(CC)/C(C)=N/NC(=O)c1ccc([N+](=O)[O-])cc1 (stereo unspecified) | u | 4% | 1% | 13µM* | -8
CC(=O)c1cccc(Nc2ccc(Br)cc2)c1 | x | x | x | x | 1
CN(C)c1ccc(N/C=C/C(=O)c2ccco2)cc1 | 11µM* | u | 29% | -36% | u
Cc1ccc(NC(=C(C#N)C#N)c2ccccc2)cc1 | x | x | x | x | 2
O=C(NCCOc1ccccc1)c1ccccc1Cl | u | 1% | -2% | -26% | -22
CCOc1cc(/C=C2\C(=N)N3N=CSC3=NC2=O)ccc1OS(=O)(=O)c1ccccc1 | 2% | -3% | 3% | 30% | 0
Nc1nc(-c2ccccc2)nc2nonc12 | x | x | x | x | -3
CC(C)(C)NC(=O)C(c1ccccc1)n1c(=O)c(-c2ccccc2)nc2ccccc21 (stereo unspecified) | x | x | x | x | -10
S=C(NCc1ccccc1Cl)Nc1ccccc1Cl | 2.8µM* | 9% | -7% | 0.56µM* | 0
O=C(CCc1ccccc1)Nc1nnc(-c2ccc3c(c2)CCCC3)o1 | u | -16% | 16% | 14µM* | -17
O=C1C[C@@H](c2ccc(O)cc2)Oc2cc(O[C@@H]3O[C@H](CO)[C@@H](O)[C@H](O)[C@H]3O)cc(O)c21 | -2% | x | x | 4% | x
O=C(Nc1ccc(S(=O)(=O)Nc2ncccn2)cc1)C12CC3CC(CC(Cl)(C3)C1)C2 | x | 1% | -3% | x | 17
CS(=O)(=O)N1CCN(c2ccc(NC(=O)c3ccc(-c4ccc(Cl)cc4)o3)cc2)CC1 | -25% | 1% | u | -36% | 16
O=C(N/N=C/c1cccs1)c1ccc2ncccc2c1 | u | 1% | 0% | 11µM* | -21
CC1=NN(C(=O)c2ccc(Br)cc2)C(O)(C(F)(F)OC(F)(F)F)C1 (stereo unspecified) | 18µM* | -3% | u | 11µM* | -55*
Brc1ccc2c(c1)CN1CCCC1=N2 | -17% | -1% | u | -31% | -8
COC(=O)C1=C(N)c2ccccc2C1(C#N)c1ccccc1 (stereo unspecified) | 16µM* | -31% | 0% | 11% | -8
CCn1c(COc2ccc3c(c2)OCO3)nnc1SCC(=O)c1ccccc1 | 13µM* | -8% | u | 13% | -4
CCC(=O)Nc1cccc(NC(=S)NC(=O)c2ccc(C)cc2)c1 | 7% | 15% | 4% | -11% | 0
COc1ccccc1N(CC(=O)N/N=C/c1ccc(OCC(=O)NCc2ccco2)cc1)S(=O)(=O)c1ccc(C)cc1 | -13% | 24% | 12% | 17% | -13
CCOC(=O)c1nc(NCc2ccccc2)sc1C | 0% | -2% | 7% | 30% | u
COc1ccc(CNC(=O)CCc2ccc(S(=O)(=O)N3CCCCCC3)cc2)cc1 | x | -6% | -4% | x | -11
COc1ccc2c(c1)C(=O)[C@@H](OC(=O)NS(=O)(=O)c1ccc(F)cc1)[C@H](c1ccc(OC)c(Br)c1)O2 | 7% | x | x | -19% | x
COc1cccc(C2=CC(c3ccccc3)n3nnnc3N2)c1 (stereo unspecified) | 35µM* | 2% | 2% | u | 7
Cc1cc(-c2ccc(N=Nc3cc(S(=O)(=O)O)c4ccccc4c3N)c(C)c2)ccc1N=Nc1cc(S(=O)(=O)O)c2ccccc2c1N | -20% | x | x | -2% | x
SMILES | VP16 counter | SW480 rereplic | MCF10A rereplic | RORg inh | IL-1B inflam inh
CCCCCC(CC)COC(=O)CC(C(=O)OCC(CC)CCCC)S(=O)(=O)O (stereo unspecified) | -5% | x | x | -27% | x
Cc1ccc(C)c(NC(=S)NCCc2c[nH]c3ccccc23)c1 | 11µM* | u | 1% | 1.3µM* | -58*
COc1cc2c(cc1OC)C1O[C@](CCCCN3C(=O)c4ccccc4C3=O)(C2)OC2=C1C(=O)c1ccccc1C2=O | -6%[10 µM] | x | x | 31%[10 µM] | x
C[C@H]1C[C@@H]2[C@@H]([C@@H](O)C[C@@]3(C)[C@H]2CC[C@]3(O)C(=O)CO)[C@@]2(C)C=CC(=O)C=C12 | -5%[17 µM] | -5%[20.6 µM] | -2%[20.6 µM] | -15%[2.98 µM] | x
COc1ccc(CCNc2ncnc3sc(C)cc23)cc1OC | 0.4µM* | 22% | u | u | -15
CC1CCN(C(=O)CSc2nnc(CNC(=O)c3ccc(F)cc3)o2)CC1 | -5% | -7% | -2% | 0% | -1
COc1cccc(NC(=S)NNC(=O)Cn2nc(C(F)F)cc2C(F)F)c1 | u | u | 15% | 1.1µM* | -3
CCOC(=O)C(=Cc1ccc(F)cc1)C(=O)OCC | u | x | x | 10µM* | x
CC(=O)c1sc(N/N=C\c2cccc(Br)c2)nc1C | u | 11% | 13µM* | u | -66*
CC(NC(=O)c1ccccc1F)C1CC1 (stereo unspecified) | 6% | 15% | 0% | 4% | 18
CCc1ccc(NC(=O)Nc2ccsc2C(=O)OC)cc1 | u | -1% | 8% | 8.9µM* | -13
S=C1NCN(C2CCCCC2)CN1CCc1ccccc1 | 4µM* | 9% | 9% | 2.8µM* | 12
NC(=O)c1cc(S(=O)(=O)N2CCCC2)ccc1OCCOc1ccccc1F | x | -8% | 4% | x | -14
O=C(COC(=O)c1c2c(nc3ccccc13)/C(=C\c1cccs1)CCC2)Nc1ccccc1 | u | 13µM* | u | u | -55*
COc1cc(NC(=O)c2cc(C(C)C)on2)c(OC)cc1Cl | -1% | -1% | 1% | 17% | 13
CCN(CC)CCNC(=O)c1ccc(NC(=O)c2ccc(Cl)c(S(=O)(=O)N3CCCCCC3)c2)cc1 | u | u | u | u | -104*
CC(C)c1ccc2oc(-c3cc(N)ccc3O)nc2c1 | 22µM* | 6% | 29% | 10µM* | 0
Cc1ccccc1N=Nc1c(C)[nH]n(-c2ccccc2)c1=O | -9% | 0% | 1% | -14% | 19
O=c1[nH]c2ccc(NC(=S)Nc3ccccc3)cc2[nH]1 | 3% | -2% | -1% | -14% | -14
Cc1cc(C(F)(F)F)c(C#N)c(SCC(=O)Nc2nc3cc(Br)ccc3s2)n1 | u | u | 13µM* | -4% | -146*
C[C@@H](CN1CCC[C@H]1CN1C(N)=NC[C@@H]1Cc1ccccc1)N1C[C@@H](Cc2ccccc2)N(CCc2ccc(Cl)c(Cl)c2)C1=N | x | -2% | -10% | x | -66*
Cc1cccc(C(=O)Nc2nnc(C3=COCCO3)o2)c1 | 1µM* | -8% | -3% | 0.5µM* | 15
O=C(NCc1ccccc1)[C@@H]1CCCN1C(=O)[C@@H]1CCCN1C(=O)c1cccs1 | x | x | x | x | -57*
C[C@H](O)[C@@H]1C(=O)N2CCc3ccc(-c4cccc(F)c4)cc3[C@@H]2C[C@@H]1N(C)S(=O)(=O)c1ccccc1 | x | 22%[9.22 µM] | -10% | x | -52*
Cc1ccc(NS(=O)(=O)c2ccc(NS(=O)(=O)c3cccs3)cc2)cc1 | 13% | 1% | u | 14% | 4
